Key:
Assay type in all cases: functional
[1] = molecular target: Solute carrier family 2, facilitated glucose transporter member 1 (Homo sapiens) (UniProt P11166); assay: ST_JUDE_LEISH: Cytotoxicity at 2uM final concentration against transgenic Leishmania Mexicana promastigotes LmGLUT1 that are glucose transport deficient and complemented with the human glucose transporter GLUT1. Activity is measured by DNA content using SYBR green in vitro
[2] = molecular target: Hexose transporter 1 (Plasmodium falciparum) (UniProt O97467); assay: ST_JUDE_LEISH: Cytotoxicity at 2uM final concentration against transgenic Leishmania Mexicana promastigotes LmPfHT that are glucose transport deficient and complemented with the Plasmodium falciparum hexose transporter. Activity is measured by DNA content using SYBR green in vitro
[3] = molecular target: Glucose transporter (Leishmania mexicana) (UniProt O61059); assay: ST_JUDE_LEISH: Cytotoxicity at 2uM final concentration against transgenic Leishmania Mexicana promastigotes LmGT2 that are glucose transport deficient and complemented with the L. Mexicana glucose transporter 2. Activity is measured by DNA content using SYBR green in vitro

Chain of Solute carrier family 2, facilitated glucose transporter member 1 (Homo sapiens) (P11166 whole entry): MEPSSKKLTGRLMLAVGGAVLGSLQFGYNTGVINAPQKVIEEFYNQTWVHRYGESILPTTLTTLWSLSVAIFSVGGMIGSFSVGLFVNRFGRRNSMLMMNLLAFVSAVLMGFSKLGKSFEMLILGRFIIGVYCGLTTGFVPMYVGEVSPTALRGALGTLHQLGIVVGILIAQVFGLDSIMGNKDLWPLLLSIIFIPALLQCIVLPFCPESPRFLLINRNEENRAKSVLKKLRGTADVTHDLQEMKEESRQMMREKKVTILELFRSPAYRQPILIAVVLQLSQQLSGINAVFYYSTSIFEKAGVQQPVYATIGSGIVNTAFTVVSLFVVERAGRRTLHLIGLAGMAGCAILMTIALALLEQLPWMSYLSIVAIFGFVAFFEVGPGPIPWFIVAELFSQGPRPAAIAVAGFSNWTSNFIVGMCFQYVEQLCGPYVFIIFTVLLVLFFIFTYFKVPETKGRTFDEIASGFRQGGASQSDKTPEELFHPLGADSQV

Q: With `O=C(Nc1cccc(-c2nn3ccccc3c2-c2ccnc(Nc3ccccc3)n2)c1)c1cc(F)ccc1F` as the compound, how does the inhibition [1] read?
A: Its inhibition is 4.48%.

Q: What about the inhibition [2] of the same compound?
A: The inhibition was 2.05%.

Q: And the inhibition [3]?
A: The inhibition was -2.21%.

Q: With `CCOc1ccc2[nH]c(-c3ccccc3)cc(=NN=Cc3ccncc3)c2c1` as the compound, how does the inhibition [1] read?
A: The inhibition was 1.66%.

Q: What about the inhibition [2] of the same compound?
A: The inhibition was 4.54%.

Q: What about the inhibition [3] of the same compound?
A: Its inhibition is -0.25%.

Q: How did the inhibition [1] turn out when `c1ccc(CN2CCN(c3cc(-c4cncc(-c5ccccc5)c4)nc(-c4ccccc4)n3)CC2)cc1` was run?
A: Its inhibition is 1.99%.

Q: And the inhibition [2]?
A: Its inhibition is 2.26%.

Q: And the inhibition [3]?
A: The inhibition was 1.99%.

Q: `O=C(NCc1ccccc1)Nc1ccc(-c2ccc(-c3nc4cc(C(F)(F)F)ccc4[nH]3)cc2)cc1` was tested. Which inhibition [1] did it give?
A: Its inhibition is 2.91%.

Q: What about the inhibition [2] of the same compound?
A: Its inhibition is 4.48%.

Q: What about the inhibition [3] of the same compound?
A: Its inhibition is 0.55%.

Q: What does the source list for `CCCCCC(C)C(C)c1cc(O)c2c(c1)OC(C)(C)CC2c1cc[n+]([O-])cc1` (stereo unspecified)?
A: inhibition [1]: 3.19%; inhibition [2]: 4.07%; inhibition [3]: 4.64%

Q: `CN(C)CCNCc1ccc(-c2ccc3c(Nc4ccc(Cl)cc4F)ccnc3c2)o1` was tested. Which inhibition [1] did it give?
A: The inhibition was 1.23%.

Q: And the inhibition [2]?
A: Its inhibition is 0.82%.

Q: What about the inhibition [3] of the same compound?
A: Its inhibition is -1.76%.

Q: How did the inhibition [1] turn out when `CCCCC1(c2ccc(F)cc2)NC(=O)N(CC(=O)c2cc(C)n(Cc3ccco3)c2C)C1=O` (stereo unspecified) was run?
A: The inhibition was -0.18%.

Q: What about the inhibition [2] of the same compound?
A: Its inhibition is 0.18%.

Q: And the inhibition [3]?
A: Its inhibition is -0.26%.

Q: For `COc1ccc(-c2nc(NC(=O)CS(=O)(=O)c3ccccc3)sc2C)cc1`, which inhibition [1] is on record?
A: The inhibition was 8.8%.

Q: And the inhibition [2]?
A: The inhibition was 4.92%.

Q: What about the inhibition [3] of the same compound?
A: The inhibition was 1.25%.

Q: `O=C(NCCCCN1CCN(c2ccc3c(c2)CCC3)CC1)c1ccc(NC(=O)c2ccc(Cl)cc2)cc1` was tested. Which inhibition [1] did it give?
A: The inhibition was 55.3%.

Q: What about the inhibition [2] of the same compound?
A: Its inhibition is 38.1%.

Q: And the inhibition [3]?
A: The inhibition was 24.9%.

Q: Which results are given for `N=C(N)c1ccc(-c2cc3ccc(C(=N)N)cc3[nH]2)cc1`?
A: inhibition [1]: 62.9%; inhibition [2]: 62.2%; inhibition [3]: 52.2%

Q: Which results are given for `CCCCCCN1CCC(NCc2ccc(C(F)(F)F)cc2)CC1`?
A: inhibition [1]: 2.05%; inhibition [2]: 1.54%; inhibition [3]: 5.77%

Q: With `Cc1cnc(C(=O)Nc2cccc(-c3ccc(-c4nc5cc(F)ccc5[nH]4)cc3)c2)cn1` as the compound, how does the inhibition [1] read?
A: The inhibition was 12.2%.

Q: What about the inhibition [2] of the same compound?
A: Its inhibition is 10%.

Q: What about the inhibition [3] of the same compound?
A: Its inhibition is 8.63%.

From ChEMBL document CHEMBL3433997, “St. Jude Leishmania screening dataset” (2016)
